Reference: ChEMBL document CHEMBL1201862, “PubChem BioAssay data set” (2004)
The whole screen tested about 58,000 sequences, of which about 3,400 (5.9%) were called active. Cut-off read from the data, not from the text of the source: active = GI50 up to about 1.1 µM and inactive = higher. The list is a sample of the results. Potency and affinity values are given separately.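 Protocol summary: plate cells (96-well), add compound at 5 concentrations, incubate 48 h, interpolate endpoints linearly. GI50: concentration for 50% inhibition of growth.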

The substances below were run on A549 (assay: NCI tumour cell line growth inhibition, 48 h).

Substance	GI50
[Bis(aminomethyl)ethylmethylsilane]tetrachloroplatinum(IV), CHEMBL2146192	2.57 µM
[Bis(aminomethyl)tetramethylenesilane]dichloropaltinum(II), CHEMBL2146205	27 µM
mu-(1,7-nanodiamine-N,N')bis-(cis-aminedichloroplatimum (II)), CHEMBL2146215	38.7 µM
[Bis(aminomethyl)dimethylsilane]tetrachloroplatinum(IV), CHEMBL2146190	4.91 µM
[Bis(aminomethyl)diethylsilane]tetrachloroplatinum(IV), CHEMBL2146203	6.84 µM
CISPLATIN, CHEMBL11359	3.08 µM
[Bis(aminomethyl)dimethylsilane]dichloroplatinum (II), CHEMBL2146201	17.4 µM
cis-Bis[[(trimethylsilyl)methyl]amino]tetrachloroplatinum(IV), CHEMBL2146191	15.6 µM
[Bis(aminomethyl)tetramethylenesilane]tetrachloropaltinum(IV), CHEMBL2146189	8.34 µM
[Bis(aminomethyl)pentamethylenesilane]dichloropaltinum(II), CHEMBL2146202	2.08 µM
[Bis(aminomethyl)pentamethylenesilane]tetrachloropaltinum(IV), CHEMBL2146204	2.02 µM
